Holding throughout (experiment): DAPPL (digital affinity profiling via proximity ligation, sequencing); 10 mM Tris-HCl pH 7.5, 50 mM NaCl, 1 mM DTT, 4% glycerol, room temperature, 30 min; GST-TFs on glutathione beads, 16-mer random dsDNA library, 0.1% formaldehyde crosslink after washing; high values mean tight binding
The target in assay [1] is T1, FEV (Homo sapiens, UniProt Q99581 1-238).
T1 sequence: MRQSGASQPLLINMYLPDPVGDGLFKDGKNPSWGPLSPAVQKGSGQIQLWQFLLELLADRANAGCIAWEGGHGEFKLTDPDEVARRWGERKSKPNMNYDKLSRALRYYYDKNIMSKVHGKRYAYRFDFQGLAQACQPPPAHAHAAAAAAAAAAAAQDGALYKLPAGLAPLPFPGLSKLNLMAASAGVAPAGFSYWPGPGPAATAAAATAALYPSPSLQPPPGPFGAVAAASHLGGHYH
To be noted: protein: recombinant; tags: N-terminal GST; dsDNA, one strand shown. In outline:
(§1)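 Binding signal is each hexamer's read frequency for a factor divided by its frequency in the tag-only sample. The factors were GST-fused human transcription factors from yeast, captured on glutathione beads, DNA-barcoded and pooled with that sample. Pools were incubated with 200 nmole of a random double-stranded 16-mer DNA library in Tris/NaCl/DTT/glycerol buffer at room temperature for 30 min, then washed, crosslinked with 0.1% formaldehyde, proximity-ligated with BsaI/T4 ligase (1 h, 37 °C), PCR-amplified and sequenced on an Illumina NextSeq500.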

Assay [2] concerns the target ETV5 (Homo sapiens, UniProt P41161 1-510). To be noted: protein: recombinant; tags: N-terminal GST; dsDNA, one strand shown. In outline: as §1
Assay [3] addresses HSF1 (Homo sapiens, UniProt Q00613 1-529). The following applies: protein: recombinant; tags: N-terminal GST; chain copies: 3; dsDNA, one strand shown. In short, it runs like this: as §1
Assay [4] deals with T2, SPIC (Homo sapiens, UniProt Q8N5J4 1-248).
T2 sequence: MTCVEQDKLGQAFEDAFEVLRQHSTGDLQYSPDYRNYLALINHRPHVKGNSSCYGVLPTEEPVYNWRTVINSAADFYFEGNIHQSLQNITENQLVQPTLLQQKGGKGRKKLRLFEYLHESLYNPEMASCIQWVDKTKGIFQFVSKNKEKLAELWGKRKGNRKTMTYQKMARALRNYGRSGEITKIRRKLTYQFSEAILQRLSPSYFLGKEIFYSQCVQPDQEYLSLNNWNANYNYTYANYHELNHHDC
To be noted: protein: recombinant; tags: N-terminal GST; dsDNA, one strand shown. In short, it runs like this:
as §1

Assay [5] addresses ELF4 (Homo sapiens, UniProt Q99607 1-663). To be noted: protein: recombinant; tags: N-terminal GST; dsDNA, one strand shown. In short, it runs like this:
as §1

In assay [6] the target is T3, ELK4 (Homo sapiens, UniProt P28324-2 1-405).
T3 sequence: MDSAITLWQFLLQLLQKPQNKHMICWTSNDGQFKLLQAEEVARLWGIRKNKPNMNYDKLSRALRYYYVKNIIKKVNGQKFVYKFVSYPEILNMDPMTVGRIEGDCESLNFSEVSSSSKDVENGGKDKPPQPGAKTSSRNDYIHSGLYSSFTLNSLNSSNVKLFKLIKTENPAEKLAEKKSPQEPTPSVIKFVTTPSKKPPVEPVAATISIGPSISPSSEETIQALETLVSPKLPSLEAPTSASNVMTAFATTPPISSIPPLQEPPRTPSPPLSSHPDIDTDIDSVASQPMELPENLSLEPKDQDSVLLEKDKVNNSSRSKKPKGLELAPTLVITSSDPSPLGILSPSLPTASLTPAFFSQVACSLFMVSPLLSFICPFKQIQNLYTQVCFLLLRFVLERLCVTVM
The following applies: protein: recombinant; tags: N-terminal GST; dsDNA, one strand shown. In short, it runs like this:
as §1

For assay [7], the target named is T4, ETV2 (Homo sapiens, UniProt O00321 1-342).
T4 sequence: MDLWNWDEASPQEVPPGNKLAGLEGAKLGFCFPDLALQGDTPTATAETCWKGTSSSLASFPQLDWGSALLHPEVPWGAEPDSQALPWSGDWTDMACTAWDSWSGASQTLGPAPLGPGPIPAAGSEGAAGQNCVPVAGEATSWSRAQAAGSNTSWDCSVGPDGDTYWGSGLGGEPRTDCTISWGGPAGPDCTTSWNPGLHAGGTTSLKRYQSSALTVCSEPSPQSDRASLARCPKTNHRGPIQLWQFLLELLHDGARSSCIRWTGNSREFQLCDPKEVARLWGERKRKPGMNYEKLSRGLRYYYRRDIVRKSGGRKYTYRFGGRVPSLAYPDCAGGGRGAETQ
To be noted: protein: recombinant; tags: N-terminal GST; dsDNA, one strand shown. In short, it runs like this:
as §1

Assay [8] concerns the target T5, ELF3 (Homo sapiens, UniProt P78545 1-371).
T5 sequence: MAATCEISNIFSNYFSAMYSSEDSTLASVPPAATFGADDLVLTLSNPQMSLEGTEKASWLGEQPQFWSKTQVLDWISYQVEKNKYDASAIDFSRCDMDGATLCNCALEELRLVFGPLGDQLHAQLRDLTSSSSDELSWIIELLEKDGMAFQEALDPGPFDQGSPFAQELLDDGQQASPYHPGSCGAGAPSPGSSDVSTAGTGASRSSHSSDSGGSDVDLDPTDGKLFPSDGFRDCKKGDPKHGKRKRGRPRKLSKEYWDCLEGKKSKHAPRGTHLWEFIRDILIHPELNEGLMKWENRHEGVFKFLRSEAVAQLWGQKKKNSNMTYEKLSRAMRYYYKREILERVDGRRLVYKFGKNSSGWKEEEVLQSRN
The following applies: protein: recombinant; tags: N-terminal GST; dsDNA, one strand shown. In short, it runs like this: as §1

In assay [9] the target is CRX (Homo sapiens, UniProt O43186 1-299). To be noted: protein: recombinant; tags: N-terminal GST; dsDNA, one strand shown. In short, it runs like this:
as §1

Assay [10] addresses ETV1 (Homo sapiens, UniProt P50549 1-477). The following applies: protein: recombinant; tags: N-terminal GST; dsDNA, one strand shown. In short, it runs like this:
as §1

Assay [11] addresses T6, ERF (Homo sapiens, UniProt P50548 1-548).
T6 sequence: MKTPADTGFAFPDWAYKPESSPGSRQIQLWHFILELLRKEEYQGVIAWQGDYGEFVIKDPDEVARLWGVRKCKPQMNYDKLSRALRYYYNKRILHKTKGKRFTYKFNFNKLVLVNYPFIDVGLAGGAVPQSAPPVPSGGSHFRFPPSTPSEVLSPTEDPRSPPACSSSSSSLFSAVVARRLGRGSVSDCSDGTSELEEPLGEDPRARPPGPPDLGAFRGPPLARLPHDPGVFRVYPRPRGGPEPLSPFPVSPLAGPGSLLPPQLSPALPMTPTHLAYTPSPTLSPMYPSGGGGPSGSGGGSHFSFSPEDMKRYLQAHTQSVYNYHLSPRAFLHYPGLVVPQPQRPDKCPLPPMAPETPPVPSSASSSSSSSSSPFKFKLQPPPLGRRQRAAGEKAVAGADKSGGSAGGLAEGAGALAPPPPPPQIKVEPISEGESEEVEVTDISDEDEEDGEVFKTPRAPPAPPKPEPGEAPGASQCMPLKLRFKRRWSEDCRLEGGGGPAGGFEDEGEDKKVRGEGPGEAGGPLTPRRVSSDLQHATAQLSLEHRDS
To be noted: protein: recombinant; tags: N-terminal GST; dsDNA, one strand shown. In outline: as §1

Assay [12] has as its target T7, ETV3L (Homo sapiens, UniProt Q6ZN32 1-361).
T7 sequence: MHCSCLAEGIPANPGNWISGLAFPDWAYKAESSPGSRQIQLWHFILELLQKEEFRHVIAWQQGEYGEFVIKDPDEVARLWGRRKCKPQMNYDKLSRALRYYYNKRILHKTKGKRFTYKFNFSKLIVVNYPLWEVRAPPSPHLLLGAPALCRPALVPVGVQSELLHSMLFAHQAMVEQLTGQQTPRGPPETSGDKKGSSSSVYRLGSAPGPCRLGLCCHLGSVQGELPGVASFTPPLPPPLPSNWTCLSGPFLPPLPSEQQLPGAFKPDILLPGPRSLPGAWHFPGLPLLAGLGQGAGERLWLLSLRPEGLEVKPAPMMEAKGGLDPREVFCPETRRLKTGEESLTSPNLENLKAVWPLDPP
To be noted: protein: recombinant; tags: N-terminal GST; dsDNA, one strand shown. In short, it runs like this: as §1

Assay [13] addresses T8, ETS2 (Homo sapiens, UniProt P15036 1-469).
T8 sequence: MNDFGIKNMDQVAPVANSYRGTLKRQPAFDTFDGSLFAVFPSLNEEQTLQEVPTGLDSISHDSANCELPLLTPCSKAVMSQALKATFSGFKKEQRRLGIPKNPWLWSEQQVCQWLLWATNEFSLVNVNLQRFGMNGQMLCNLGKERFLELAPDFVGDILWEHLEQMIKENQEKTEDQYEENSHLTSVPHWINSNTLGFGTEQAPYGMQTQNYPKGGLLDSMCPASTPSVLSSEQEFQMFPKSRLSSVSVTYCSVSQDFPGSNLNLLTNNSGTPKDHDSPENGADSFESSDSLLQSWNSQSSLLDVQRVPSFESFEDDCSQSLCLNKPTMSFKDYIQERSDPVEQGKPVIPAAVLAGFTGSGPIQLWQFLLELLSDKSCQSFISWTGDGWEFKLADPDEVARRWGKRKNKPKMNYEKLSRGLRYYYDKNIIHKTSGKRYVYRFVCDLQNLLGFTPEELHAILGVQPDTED
The following applies: protein: recombinant; tags: N-terminal GST; dsDNA, one strand shown. In short, it runs like this: as §1

In assay [14] the target is T9, SPDEF (Homo sapiens, UniProt O95238 1-335).
T9 sequence: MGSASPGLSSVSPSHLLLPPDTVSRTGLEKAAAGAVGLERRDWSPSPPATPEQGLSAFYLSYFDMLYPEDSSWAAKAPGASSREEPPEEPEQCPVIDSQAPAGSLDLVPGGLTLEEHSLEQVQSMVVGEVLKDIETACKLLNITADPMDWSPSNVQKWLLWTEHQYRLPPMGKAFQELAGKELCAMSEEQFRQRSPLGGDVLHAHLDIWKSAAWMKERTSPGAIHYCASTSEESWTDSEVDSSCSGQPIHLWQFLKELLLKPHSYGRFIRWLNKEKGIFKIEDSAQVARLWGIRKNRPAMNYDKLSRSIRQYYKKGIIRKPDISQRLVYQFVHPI
To be noted: protein: recombinant; tags: N-terminal GST; dsDNA, one strand shown. In outline: as §1

The target in assay [15] is T10, ETV7 (Homo sapiens, UniProt Q9Y603 1-341).
T10 sequence: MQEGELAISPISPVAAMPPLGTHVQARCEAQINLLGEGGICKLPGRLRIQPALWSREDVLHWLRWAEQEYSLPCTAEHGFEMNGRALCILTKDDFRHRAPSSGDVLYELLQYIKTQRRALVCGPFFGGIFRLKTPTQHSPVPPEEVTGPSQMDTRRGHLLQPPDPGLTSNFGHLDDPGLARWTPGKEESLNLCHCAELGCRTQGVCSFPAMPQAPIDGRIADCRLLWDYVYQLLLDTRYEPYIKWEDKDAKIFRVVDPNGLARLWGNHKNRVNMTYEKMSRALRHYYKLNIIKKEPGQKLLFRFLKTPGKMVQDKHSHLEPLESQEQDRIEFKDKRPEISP
The following applies: protein: recombinant; tags: N-terminal GST; dsDNA, one strand shown. In outline:
as §1

Assay [16] concerns the target T11, ELF5 (Homo sapiens, UniProt Q9UKW6-2 1-255).
T11 sequence: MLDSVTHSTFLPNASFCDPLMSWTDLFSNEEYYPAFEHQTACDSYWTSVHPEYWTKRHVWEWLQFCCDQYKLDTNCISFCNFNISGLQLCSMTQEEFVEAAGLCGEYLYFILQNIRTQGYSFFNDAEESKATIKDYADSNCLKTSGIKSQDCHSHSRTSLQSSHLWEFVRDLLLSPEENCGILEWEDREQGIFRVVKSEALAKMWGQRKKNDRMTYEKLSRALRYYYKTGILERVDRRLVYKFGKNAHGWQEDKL
The following applies: protein: recombinant; tags: N-terminal GST; dsDNA, one strand shown. In outline: as §1

Assay [17] has as its target T12, ETV3 (Homo sapiens, UniProt P41162-2 1-143).
T12 sequence: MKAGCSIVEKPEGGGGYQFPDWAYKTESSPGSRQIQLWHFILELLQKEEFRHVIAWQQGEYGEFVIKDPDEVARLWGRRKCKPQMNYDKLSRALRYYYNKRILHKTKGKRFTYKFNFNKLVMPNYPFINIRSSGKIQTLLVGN
The following applies: protein: recombinant; tags: N-terminal GST; dsDNA, one strand shown. In outline:
as §1

In assay [18] the target is ETV6 (Homo sapiens, UniProt P41212 1-452). The following applies: protein: recombinant; tags: N-terminal GST; dsDNA, one strand shown. In short, it runs like this:
as §1

Chain of ETV5 (P41161 whole entry): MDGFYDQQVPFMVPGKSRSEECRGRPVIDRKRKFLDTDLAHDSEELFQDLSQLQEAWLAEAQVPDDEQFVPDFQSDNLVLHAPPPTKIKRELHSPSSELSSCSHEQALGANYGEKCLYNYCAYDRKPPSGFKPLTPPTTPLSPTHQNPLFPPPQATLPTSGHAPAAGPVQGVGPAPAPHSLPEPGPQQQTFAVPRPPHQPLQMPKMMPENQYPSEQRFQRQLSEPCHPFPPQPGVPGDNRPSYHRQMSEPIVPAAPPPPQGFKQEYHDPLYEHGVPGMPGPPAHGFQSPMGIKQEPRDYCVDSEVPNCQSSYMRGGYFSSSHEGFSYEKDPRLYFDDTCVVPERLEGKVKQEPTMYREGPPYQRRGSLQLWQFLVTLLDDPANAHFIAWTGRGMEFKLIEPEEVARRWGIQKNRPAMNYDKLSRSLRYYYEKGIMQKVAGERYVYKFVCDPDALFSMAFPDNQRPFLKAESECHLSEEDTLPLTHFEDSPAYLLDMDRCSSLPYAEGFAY
Chain of ETV1 (P50549 whole entry): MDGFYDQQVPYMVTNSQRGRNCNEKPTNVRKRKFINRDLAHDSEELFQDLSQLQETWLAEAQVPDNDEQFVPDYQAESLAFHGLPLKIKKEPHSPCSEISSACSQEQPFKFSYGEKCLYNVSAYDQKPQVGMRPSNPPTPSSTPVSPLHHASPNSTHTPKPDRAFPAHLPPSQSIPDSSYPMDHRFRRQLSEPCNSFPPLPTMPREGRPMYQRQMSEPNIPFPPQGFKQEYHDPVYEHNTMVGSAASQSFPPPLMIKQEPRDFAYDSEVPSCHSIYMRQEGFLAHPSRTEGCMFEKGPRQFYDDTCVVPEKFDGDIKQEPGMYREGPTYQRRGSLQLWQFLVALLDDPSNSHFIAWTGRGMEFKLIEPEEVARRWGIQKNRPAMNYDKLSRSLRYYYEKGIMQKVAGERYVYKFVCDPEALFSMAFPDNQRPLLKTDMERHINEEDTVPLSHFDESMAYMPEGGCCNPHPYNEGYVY
Chain of HSF1 (Q00613 whole entry): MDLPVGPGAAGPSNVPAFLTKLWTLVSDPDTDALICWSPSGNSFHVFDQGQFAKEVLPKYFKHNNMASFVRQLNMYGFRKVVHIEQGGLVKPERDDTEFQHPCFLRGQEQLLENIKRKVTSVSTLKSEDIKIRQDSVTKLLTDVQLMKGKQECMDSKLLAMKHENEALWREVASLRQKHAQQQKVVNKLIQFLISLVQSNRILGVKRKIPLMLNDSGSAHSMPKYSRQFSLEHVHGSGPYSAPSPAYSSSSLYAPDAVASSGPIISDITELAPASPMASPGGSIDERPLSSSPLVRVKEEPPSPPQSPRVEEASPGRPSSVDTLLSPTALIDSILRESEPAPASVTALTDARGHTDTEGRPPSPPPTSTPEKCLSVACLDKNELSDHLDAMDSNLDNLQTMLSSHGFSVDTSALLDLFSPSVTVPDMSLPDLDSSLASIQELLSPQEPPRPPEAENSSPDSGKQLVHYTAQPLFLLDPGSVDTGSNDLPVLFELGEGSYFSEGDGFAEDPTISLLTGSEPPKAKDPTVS
Chain of ETV6 (P41212 whole entry): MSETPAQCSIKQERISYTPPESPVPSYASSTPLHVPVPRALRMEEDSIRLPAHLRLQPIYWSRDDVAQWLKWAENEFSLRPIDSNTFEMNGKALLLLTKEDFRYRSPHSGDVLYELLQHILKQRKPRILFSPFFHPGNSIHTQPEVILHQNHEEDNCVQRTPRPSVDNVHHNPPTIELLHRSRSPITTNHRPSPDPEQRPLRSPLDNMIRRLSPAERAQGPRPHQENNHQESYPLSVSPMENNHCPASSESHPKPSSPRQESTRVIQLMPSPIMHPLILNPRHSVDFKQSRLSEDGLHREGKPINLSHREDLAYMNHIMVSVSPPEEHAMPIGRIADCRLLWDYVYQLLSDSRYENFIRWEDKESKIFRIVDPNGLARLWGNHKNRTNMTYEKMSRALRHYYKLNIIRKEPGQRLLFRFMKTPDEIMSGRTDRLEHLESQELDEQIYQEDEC
Chain of ELF4 (Q99607 whole entry): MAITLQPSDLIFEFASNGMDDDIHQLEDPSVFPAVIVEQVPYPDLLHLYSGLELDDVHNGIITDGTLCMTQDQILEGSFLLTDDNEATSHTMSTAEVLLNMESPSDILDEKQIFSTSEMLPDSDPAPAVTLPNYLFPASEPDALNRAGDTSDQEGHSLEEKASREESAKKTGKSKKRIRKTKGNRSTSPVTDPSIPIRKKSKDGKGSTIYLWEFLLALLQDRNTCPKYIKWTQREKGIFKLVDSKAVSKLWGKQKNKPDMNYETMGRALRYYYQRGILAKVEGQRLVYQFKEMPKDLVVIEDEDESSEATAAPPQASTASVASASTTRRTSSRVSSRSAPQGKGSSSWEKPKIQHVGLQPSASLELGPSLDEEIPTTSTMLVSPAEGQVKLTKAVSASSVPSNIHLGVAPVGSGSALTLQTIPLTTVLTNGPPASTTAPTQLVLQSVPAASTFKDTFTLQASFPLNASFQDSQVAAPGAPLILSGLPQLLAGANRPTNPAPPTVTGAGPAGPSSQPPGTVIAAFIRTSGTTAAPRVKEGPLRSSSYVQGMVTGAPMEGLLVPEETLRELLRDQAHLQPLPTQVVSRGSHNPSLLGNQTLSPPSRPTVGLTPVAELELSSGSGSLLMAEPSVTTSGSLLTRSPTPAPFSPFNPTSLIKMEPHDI
Chain of CRX (O43186 whole entry): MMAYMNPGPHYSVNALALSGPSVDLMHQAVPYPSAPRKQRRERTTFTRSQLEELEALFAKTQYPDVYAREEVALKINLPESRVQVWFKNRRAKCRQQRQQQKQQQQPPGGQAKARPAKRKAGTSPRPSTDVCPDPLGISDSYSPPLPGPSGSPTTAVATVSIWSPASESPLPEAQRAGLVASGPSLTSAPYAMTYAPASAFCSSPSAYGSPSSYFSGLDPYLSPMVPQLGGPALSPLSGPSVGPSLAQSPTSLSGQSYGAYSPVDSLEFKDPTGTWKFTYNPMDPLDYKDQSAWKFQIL

As to TCTCAG, the binding signal in assay [1] was 1.37 fold enrichment (6-mer frequency, TF over GST control); in assay [2], 1.33 fold enrichment (6-mer frequency, TF over GST control); in [3] it was 1.4 fold enrichment (6-mer frequency, TF over GST control); in [4], 1.16 fold enrichment (6-mer frequency, TF over GST control); in [5], 1.36 fold enrichment (6-mer frequency, TF over GST control); in assay [6] it was 1.34 fold enrichment (6-mer frequency, TF over GST control). In addition, the binding signal in assay [7] is 1.37 fold enrichment (6-mer frequency, TF over GST control); in assay [8] it was 1.37 fold enrichment (6-mer frequency, TF over GST control); in assay [9], 1.46 fold enrichment (6-mer frequency, TF over GST control); in assay [10], 1.33 fold enrichment (6-mer frequency, TF over GST control); in assay [11] it was 1.26 fold enrichment (6-mer frequency, TF over GST control); in assay [12] it was 1.26 fold enrichment (6-mer frequency, TF over GST control). The binding signal in [13] was 1.37 fold enrichment (6-mer frequency, TF over GST control); in assay [14], 1.33 fold enrichment (6-mer frequency, TF over GST control); in [15], 1.26 fold enrichment (6-mer frequency, TF over GST control); in assay [16] it was 1.31 fold enrichment (6-mer frequency, TF over GST control); in assay [17], 1.43 fold enrichment (6-mer frequency, TF over GST control); in assay [18], 1.34 fold enrichment (6-mer frequency, TF over GST control).

Source of the values: PMC7862700, “An all-to-all approach to the identification of sequence-specific readers for epigenetic DNA modifications on cytosine”.
